Results reported in the supplement of paper PMC6992640.
± gives the standard deviation of the averaged measurements.

Legend:
Assay in all cases: cell viability (% of vehicle); higher = less cytotoxic
HCI01 [1] = cells of a triple-negative basal-like breast cancer xenograft; conditions: 1 µM; 72 h
UCD52 [2] = cells of a triple-negative basal-like breast cancer xenograft; conditions: 1 µM; 72 h
WHIM2 [3] = cells of a triple-negative basal-like breast cancer xenograft; conditions: 1 µM; 72 h
WHIM30 [4] = cells of a triple-negative basal-like breast cancer xenograft; conditions: 1 µM; 72 h
HCI01 [5] = conditions: 10 µM; 72 h
HCI03 = cells of an ER-positive luminal breast cancer xenograft; conditions: 10 µM; 72 h
HCI09 = cells of a triple-negative luminal androgen receptor type breast cancer xenograft; conditions: 10 µM; 72 h
HCI11 = cells of an ER-positive luminal breast cancer xenograft; conditions: 10 µM; 72 h
HCI13 = cells of an ER-positive luminal breast cancer xenograft; conditions: 10 µM; 72 h
HCI16 = cells of a triple-negative basal-like breast cancer xenograft; conditions: 10 µM; 72 h
UCD52 [6] = conditions: 10 µM; 72 h
WHIM2 [7] = conditions: 10 µM; 72 h
WHIM30 [8] = conditions: 10 µM; 72 h

Row | Compound | cell viability (HCI01 [1]) | cell viability (UCD52 [2]) | cell viability (WHIM2 [3]) | cell viability (WHIM30 [4]) | cell viability (HCI01 [5]) | cell viability (HCI03) | cell viability (HCI09) | cell viability (HCI11) | cell viability (HCI13) | cell viability (HCI16) | cell viability (UCD52 [6]) | cell viability (WHIM2 [7]) | cell viability (WHIM30 [8])
1 | CO[C@@]12[C@H](COC(N)=O)C3=C(C(=O)C(C)=C(N)C3=O)N1C[C@@H]1N[C@@H]12 [Mitomycin C] | 59.3 | 88.3 | 75.4 | 66.9 | 46.7 ± 2.1 | 56.9 | 35.4 ± 3.3 | 64.6 | 45 ± 3.3 | 61.4 | 32.3 ± 0.47 | 47.3 ± 5.7 | 57.77 ± 0.16
2 | CC(O)C(=O)O.CCOc1ccc2nc3cc(N)ccc3c(N)c2c1.O [Ethacridine lactate monohydrate] | 83.7 | 95.6 | 58.8 | 68.3 | 57.6 ± 15 | 41.6 | 24.4 ± 4.4 | 36.3 | 57.4 ± 17 |  | 158 ± 32 | 49.6 ± 8.4 | 76.2 ± 3
3 | CC(NCCCc1cccc(C(F)(F)F)c1)c1cccc2ccccc12 (centres undefined) [Cinacalcet] | 102 | 78.1 | 91.9 | 83.9 | 33.2 ± 2.7 | 34.2 | 17.1 ± 4.2 | 122 | 43.4 ± 3 | 33.5 | 17.3 ± 0.67 | 34.7 ± 8.7 | 35.8 ± 1.6
4 | COc1cc(C(=O)O)ccc1NC(=O)C1NC(CC(C)(C)C)C(C#N)(c2ccc(Cl)cc2F)C1c1cccc(Cl)c1F (centres undefined) | 95.1 | 89.1 | 99.1 | 91.3 | 63.9 ± 30 | 143 | 37.1 ± 9.3 | 118 | 60.9 ± 7.6 | 97.1 | 101 ± 6.1 | 44.9 ± 8.6 | 102 ± 14
5 | CN1CCN(c2ccc(C(=O)/N=c3\[nH][nH]c4ccc(Cc5cc(F)cc(F)c5)cc34)c(NC3CCOCC3)c2)CC1 [Entrectinib] | 92.3 | 72.6 | 81.7 | 71.9 | 28.2 ± 2.5 | 59.8 | 22.8 ± 0.65 | 48.9 | 41 ± 5.5 | 58.5 | 36.98 ± 0.05 | 42.6 ± 4.1 | 41.8 ± 12
6 | Cl.Fc1ccc(C2CCNCC2COc2ccc3c(c2)OCO3)cc1 (centres undefined) [Paroxetine HCl] | 91.6 | 79.7 | 100 | 87.4 | 63.7 ± 19 | 128 | 90.3 ± 17 | 74.8 | 120 ± 6.4 | 77.4 | 38.6 ± 4.8 | 43 ± 7.7 | 80.71 ± 0.29
7 | Cl.Clc1ccccc1CN1CCc2sccc2C1 [Ticlopidine HCl] | 99.4 | 97.4 | 99.6 | 91.9 | 56.5 ± 32 | 108 | 82 ± 2.9 | 91.6 | 108 ± 34 | 97.2 | 62.5 ± 2.4 | 82.5 ± 24 | 89.7 ± 5.6
8 | CC[C@H](C)[C@H]1O[C@]2(CC[C@@H]1C)C[C@@H]1C[C@@H](C/C=C(\C)[C@@H](O[C@H]3C[C@H](OC)[C@@H](O[C@H]4C[C@H](OC)[C@@H](O)[C@H](C)O4)[C@H](C)O3)[C@@H](C)/C=C/C=C3\CO[C@@H]4[C@H](O)C(C)=C[C@@H](C(=O)O1)[C@]34O)O2 [Ivermectin] | 90.6 | 57.6 | 86.6 | 73.3 | 38.3 ± 8 | 81.2 | 20 ± 3.4 | 81 | 37.6 ± 8.1 | 82.9 | 76.3 ± 3 | 40.5 ± 7.1 | 36.2 ± 3
9 | COc1cc2c(Oc3ccc(NC(=O)C4(C(=O)Nc5ccc(F)cc5)CC4)cc3F)ccnc2cc1OCCCN1CCOCC1 | 89.1 | 48.2 | 71.2 | 70.2 | 35.4 ± 4.4 | 55 | 65.7 ± 32 | 52.7 | 60.2 ± 6.2 | 48 | 28 ± 2.1 | 50.1 ± 11 | 64.8 ± 15
10 | COC(=O)NC(C(=O)NC(Cc1ccccc1)C(O)CN(Cc1ccc(-c2ccccn2)cc1)NC(=O)C(NC(=O)OC)C(C)(C)C)C(C)(C)C (centres undefined) [Atazanavir] | 92.8 | 80.2 | 91.7 | 84.6 | 88.35 ± 0.71 | 80 | 57.5 ± 2 | 74.5 | 81.7 ± 5.1 | 151 | 51.6 ± 3.1 | 73.7 ± 1.3 | 82.1 ± 5.5
11 | COCCn1c2c([n+](Cc3cnccn3)c1C)C(=O)c1ccccc1C2=O.[Br-] | 29.6 | 21.3 | 21.1 | 27 | 85.5 ± 29 | 48.3 | 28.3 ± 3.6 | 60.2 | 68.9 ± 8.8 | 82.5 | 53.9 ± 8.2 | 55.5 ± 2.3 | 62.3 ± 5.1
12 | Cl.Cl.Fc1ccc(C(c2ccc(F)cc2)N2CCN(CC=Cc3ccccc3)CC2)cc1 [Flunarizine 2HCl] | 106 | 94.1 | 101 | 88.9 | 106 ± 20 | 82.4 | 82.2 ± 42 | 96.5 | 75.4 ± 9.1 | 106 | 46.7 ± 2.5 | 38.9 ± 12 | 87.3 ± 8.5
13 | Cc1nc(Nc2ncc(C(=O)Nc3c(C)cccc3Cl)s2)cc(N2CCN(CCO)CC2)n1 | 78.6 | 39.7 | 67.7 | 55.6 | 59.7 ± 21 | 53.7 | 53.2 ± 2.6 | 60.3 | 40.2 ± 3.5 | 40.5 | 39.3 ± 3.5 | 39.3 ± 3.4 | 57.8 ± 1.2
14 | COc1ncc(-c2ccc3nccc(-c4ccnnc4)c3c2)cc1NS(=O)(=O)c1ccc(F)cc1F | 53 | 23.2 | 31.9 | 48 | 64.11 ± 0.34 | 65.6 | 26.64 ± 0.21 | 70.3 |  | 147 | 43.4 ± 1 | 49.7 ± 7.6 | 42.9 ± 2.3
15 | Nc1ccn(C2OC(CO)C(O)C2O)c(=O)n1 (centres undefined) [Cytarabine] | 75 | 106 | 87.1 | 80.9 | 65 ± 1.2 | 101 | 94.2 ± 1.1 | 136 | 76.4 ± 11 | 83.3 | 91.4 ± 17 | 58.4 ± 8.6 | 86.07 ± 0.15
16 | CSc1ccc2c(c1)N(CCC1CCCCN1C)c1ccccc1S2.Cl (centres undefined) [Thioridazine HCl] | 87 | 82.5 | 92.4 | 84.7 | 44.9 ± 9.3 | 52.1 | 26.4 ± 1.2 | 88.4 | 55.6 ± 3.4 | 41.4 | 36.8 ± 0.53 | 42.2 ± 10 | 61.9 ± 3.6
17 | CCCCCOc1ccc(-c2ccc(-c3ccc(C(=O)N[C@H]4C[C@@H](O)[C@@H](O)NC(=O)[C@@H]5[C@@H](O)[C@@H](C)CN5C(=O)[C@H]([C@@H](C)O)NC(=O)[C@H]([C@H](O)[C@@H](O)c5ccc(O)cc5)NC(=O)[C@@H]5C[C@@H](O)CN5C(=O)[C@H]([C@@H](C)O)NC4=O)cc3)cc2)cc1 [Anidulafungin] | 100 | 82.5 | 82.8 | 72.2 | 45 ± 2.3 | 67.5 | 40.3 ± 15 | 92.4 | 58.3 ± 5.8 | 55.2 | 47.7 ± 8.9 | 67.4 ± 5.7 | 112 ± 16
18 | COc1ccc(C[C@H](N)C(=O)N[C@@H]2[C@H](O)[C@H](n3cnc4c(N(C)C)ncnc43)O[C@@H]2CO)cc1.Cl.Cl [Puromycin dihydrochloride] | 93.8 | 22.3 | 86.9 | 76.8 | 28.6 ± 2.4 | 58.6 | 26.89 ± 0.082 | 33.4 | 51.1 ± 14 | 52 | 34.5 ± 0.59 | 42 ± 4.2 | 33.3 ± 2.3
19 | CC(C)(C)c1ccc(C(O)CCCN2CCC(C(O)(c3ccccc3)c3ccccc3)CC2)cc1 (centres undefined) [Terfenadine] | 89 | 79.9 | 81.1 | 73.1 | 34.4 ± 5.2 | 38.1 | 30.4 ± 2.9 | 55.3 | 48.3 ± 4.8 | 45.8 | 35.1 ± 4 | 42 ± 2.8 | 29.6 ± 3.5
20 | CN1CCCC1CCOC(C)(c1ccccc1)c1ccc(Cl)cc1.O=C(O)C=CC(=O)O (centres undefined) [Clemastine Fumarate] | 98.5 | 85.8 | 103 | 78.8 | 95.7 ± 30 | 79.3 | 52.8 ± 36 | 69.2 | 136 ± 24 | 74.4 | 36.5 ± 3.4 | 37.8 ± 3 | 104 ± 10
21 | Cc1c(-c2ccc(O)cc2)n(Cc2ccc(OCCN3CCCCCC3)cc2)c2ccc(O)cc12.Cl [Bazedoxifene HCl] | 120 | 94.2 | 89.7 | 91.6 | 56.4 ± 32 | 41.6 | 21.6 ± 0.65 | 73.9 | 38 ± 6.1 | 114 | 45.6 ± 2.9 | 53.2 ± 6.3 | 83.1 ± 1.6
22 | C[C@H]1O[C@@H](O[C@H]2[C@@H](O)C[C@H](O[C@H]3[C@@H](O)C[C@H](O[C@H]4CC[C@@]5(C)[C@H](CC[C@@H]6[C@@H]5C[C@@H](O)[C@]5(C)[C@@H](C7=CC(=O)OC7)CC[C@]65O)C4)O[C@@H]3C)O[C@@H]2C)C[C@H](O)[C@@H]1O [Digoxin] | 50.6 | 25.3 | 138 | 25.7 | 35.2 ± 3 | 97.9 | 40.1 ± 17 | 69.2 |  | 45.8 | 66.6 ± 8.6 | 66.4 ± 7.6 | 41.4 ± 1.1
23 | COc1ccccc1OCCNCC(O)COc1cccc2[nH]c3ccccc3c12 (centres undefined) [Carvedilol] | 92.5 | 99.9 | 91.3 | 111 | 97.88 ± 0.3 | 69.9 | 75.9 ± 8.1 | 88.7 | 123.82 ± 0.064 | 127 | 44 ± 1.3 | 46.1 ± 3.3 | 102.1 ± 0.59
24 | CCN(CC)CCCC(C)Nc1ccnc2cc(Cl)ccc12.O=P(O)(O)O.O=P(O)(O)O (centres undefined) [Chloroquine diphosphate] | 88.7 | 68.5 | 77.4 | 81.2 | 75.4 ± 4.4 | 93.1 | 95.5 ± 18 | 88.4 | 142 ± 20 | 102 | 72.7 ± 0.86 | 71.2 ± 17 | 74.46 ± 0.26
25 | CN(C)CC=CC(=O)Nc1cc2c(Nc3ccc(F)c(Cl)c3)ncnc2cc1OC1CCOC1 (centres undefined) [Afatinib (BIBW2992)] | 71.3 | 27.2 | 50.9 | 49.6 | 25.61 ± 0.24 | 47.7 | 15.1 ± 1.8 | 73.5 | 43.4 ± 1.5 | 55.4 | 18.7 ± 0.37 | 34.6 ± 2.6 | 44.3 ± 6.3
26 | CC(C)C1=CC(=C2NNC(=O)N2c2ccc3c(ccn3C)c2)C(=O)C=C1O [Ganetespib (STA-9090)] | 83.9 | 46.6 | 55.2 | 138 | 59.1 ± 28 | 53.9 | 25.3 ± 2 | 36.5 |  | 68.2 | 48.6 ± 9.8 | 95 ± 7.9 | 96.6 ± 1.9
27 | CCC(NC(=O)C(C)NC)C(=O)N1CC(O)CC1Cc1c(-c2[nH]c3cc(F)ccc3c2CC2CC(O)CN2C(=O)C(CC)NC(=O)C(C)NC)[nH]c2cc(F)ccc12 (centres undefined) | 82.8 | 68.5 | 36.3 | 56.6 | 133 ± 5.6 | 99.5 | 146 ± 36 | 128 |  | 115 | 93.8 ± 8.2 | 114.1 ± 0.19 | 149 ± 20
28 | Clc1ccc(COC(Cn2ccnc2)c2ccc(Cl)cc2Cl)c(Cl)c1.O=[N+]([O-])O (centres undefined) [Miconazole Nitrate] | 100 | 96.9 | 111 | 95.9 | 32 ± 8.9 | 93.1 | 27.3 ± 7.1 | 79.9 | 56.9 ± 7.8 | 113 | 48.6 ± 5.8 | 37 ± 9.7 | 128 ± 2
